We go through twelve molecules from PubChem BioAssay.

Assay [1] can be described thus: HepG2 liver cancer cell viability effects, profiling panel, resazurin fluorescence, 24 h, PK04 Diversity Set (AID 1172). Also: test concentration not given here. The conditions noted are these: higher = more signal. A general note: The colour change of resazurin is a common sign of viable cells or microbes.
Assay [2] can be described thus: basal S. cerevisiae growth modulation, no modifier, primary screen, OD600, strain BY4716, 24 h, basal condition (AID 1173). The conditions noted are these: OD600, 24 h, higher = more signal, called active from +8 up or from −8 down.
Assay [3] is described as follows: MM1S myeloma cell viability, profiling panel, resazurin fluorescence, basal, 24 h, PK04 Diversity Set (AID 1174).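 Also: MM1S multiple myeloma cell line; test concentration not given here.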 The conditions noted are these: higher = more signal, called active from +8 up or from −8 down.
In assay [4] the target is Dihydroorotate dehydrogenase (quinone), mitochondrial (Plasmodium falciparum (isolate 3D7)) (UniProt Q08210). The assay can be described thus: PfDHODH enzyme inhibitors, primary screen, biochemical, C-terminal His tag, absorbance 600 nm (AID 1175).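 Also: recombinant parasite enzyme with a five histidine tag at its C terminus; test concentration not given here.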 The conditions noted are these: DCIP absorbance 600 nm, higher = more signal, called active from +8 up or from −8 down.
Chain of Dihydroorotate dehydrogenase (quinone), mitochondrial (Plasmodium falciparum (isolate 3D7)) (Q08210 whole entry, looked up): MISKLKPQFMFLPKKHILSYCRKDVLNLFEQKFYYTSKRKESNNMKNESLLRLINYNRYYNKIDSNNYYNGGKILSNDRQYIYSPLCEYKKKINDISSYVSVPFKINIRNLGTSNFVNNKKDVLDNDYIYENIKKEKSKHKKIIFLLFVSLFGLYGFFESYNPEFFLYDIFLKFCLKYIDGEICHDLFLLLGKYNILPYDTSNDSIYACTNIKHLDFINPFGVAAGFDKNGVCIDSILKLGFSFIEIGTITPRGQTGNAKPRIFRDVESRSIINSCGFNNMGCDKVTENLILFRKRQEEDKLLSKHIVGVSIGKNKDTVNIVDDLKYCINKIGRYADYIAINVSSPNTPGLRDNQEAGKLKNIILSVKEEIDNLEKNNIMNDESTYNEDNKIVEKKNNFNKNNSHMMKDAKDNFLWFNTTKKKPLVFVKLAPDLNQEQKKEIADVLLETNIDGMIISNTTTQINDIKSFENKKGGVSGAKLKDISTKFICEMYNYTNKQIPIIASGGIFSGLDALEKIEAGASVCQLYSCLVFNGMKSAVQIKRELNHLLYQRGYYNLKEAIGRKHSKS
A short description of assay [5]: P. aeruginosa biofilm formation inhibitors, primary screen, strain PAO1, LB-PBS medium, absorbance 600 nm (AID 1176). Also: test concentration not given here. The conditions noted are these: P. aeruginosa PAO1 growth/biofilm, A600, 12 h; higher = more signal.
Assay [6] can be described thus: S. cerevisiae RM11-1a growth modifiers, primary screen, strain RM11-1a, OD600, basal, 24 h (AID 1177).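 Also: cultures grown under basal conditions with no added stressor; test concentration not given here.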 The conditions noted are these: OD600, 24 h, higher = more signal, called active from +8 up or from −8 down.
Assay [7] is described as follows: E. coli acrAB mutant growth effects, primary screen, E. coli filamentation inducers, strain DRC39, OD650, 24 h (AID 1178).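 Also: growth measured as culture turbidity by optical density at 650 nm; test concentration not given here.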 The conditions noted are these: higher = more signal, called active from +8 up or from −8 down.
Assay [8] in a line: E. coli acrAB mutant growth effects, primary screen, E. coli filamentation inducers, strain DRC39, OD650, 48 h (AID 1179).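 Also: screen aims at cell division blockers that make cells filament.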 The conditions noted are these: E. coli DRC39 delta-acrAB growth, higher = more signal, called active from +8 up or from −8 down.
Assay [9] in a line: RPMI8226 myeloma cell viability, profiling panel, resazurin fluorescence, basal, 24 h, PK04 Diversity Set (AID 1180).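 Also: RPMI8826 multiple myeloma cell line at 5000 cells per well; test concentration not given here.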 The conditions noted are these: higher = more signal.
Assay [10] has as its target E3 ubiquitin-protein ligase XIAP (Homo sapiens) (UniProt P98170). The assay can be described thus: XIAP binders, primary screen, biophysical, small-molecule microarray, fluorescence 635 nm (AID 1181).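 Also: score merges 667 nm emission and signal to noise over triplicate slides.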 The conditions noted are these: small-molecule microarray binding, higher = more signal.

Calls of active or inactive are those of the source. Unless noted, no rule for the calls is given here.

Chain of E3 ubiquitin-protein ligase XIAP (Homo sapiens) (P98170 whole entry, looked up): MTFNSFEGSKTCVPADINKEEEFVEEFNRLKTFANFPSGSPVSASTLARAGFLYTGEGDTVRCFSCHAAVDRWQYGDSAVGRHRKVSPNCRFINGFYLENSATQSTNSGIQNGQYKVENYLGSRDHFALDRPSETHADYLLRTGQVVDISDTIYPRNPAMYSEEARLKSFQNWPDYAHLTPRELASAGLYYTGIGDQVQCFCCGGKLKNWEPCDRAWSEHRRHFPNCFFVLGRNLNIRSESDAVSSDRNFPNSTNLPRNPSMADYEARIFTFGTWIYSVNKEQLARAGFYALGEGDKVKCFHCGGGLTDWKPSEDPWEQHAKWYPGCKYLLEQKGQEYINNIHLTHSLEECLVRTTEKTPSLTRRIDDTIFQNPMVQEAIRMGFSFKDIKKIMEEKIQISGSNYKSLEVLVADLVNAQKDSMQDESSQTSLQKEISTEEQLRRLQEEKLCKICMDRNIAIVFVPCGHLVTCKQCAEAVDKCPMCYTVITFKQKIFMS

Turning to `CC(C)=CCCC(C)=CCON=C1C[C@@H](O)[C@@H](O)[C@@H]2[C@@H]3C(=O)N(c4ccc(F)cc4F)C(=O)[C@@H]3CC[C@H]12`, the z-score in [1] was 0.844; in [2] it was -2.97 (inactive); in [3], 0.257 (inactive); in [5], 0.671 (inactive); in assay [6], -0.777 (inactive); in assay [7], 0.375 (inactive). The z-score in assay [8] is 0.438 (inactive); in assay [9], 1.32. Also, the values for the composite z-score in [4] and in assay [10] were -1.42 (inactive) and -0.0939, respectively.
Take `CC(=O)OC[C@H]1O[C@H](CCON=C2[C@H]3CCn4c(=O)n(-c5ccccc5)c(=O)n4[C@H]3[C@H](O)[C@@H]3O[C@H]23)C=C[C@@H]1OC(C)=O`: the z-score is -0.609 in assay [1]; 0.0957 (inactive) in assay [2]; -3.19 (inactive) in assay [3]; -0.95 (inactive) in assay [5]; 0.393 (inactive) in assay [6]; 0.785 (inactive) in [7]. The z-score in [8] is 1.17 (inactive); in [9], -0.759. In addition, the composite z-score in assay [4] is 0.33 (inactive); in assay [10], -0.148.
On to `O=C1CCCC=C1C(CCc1ccccc1)OC(=O)c1ccc(Br)cc1` (stereo not given), for which the z-score in assay [1] was -0.0575; in assay [2], -0.744 (inactive); in assay [3] it was -0.688 (inactive); in assay [5] it was 1.18 (inactive); in assay [6], -0.0079 (inactive); in [7], -0.147 (inactive). The z-score in assay [8] is -0.247 (inactive); in assay [9], 0.504. In addition, the values for the composite z-score in assay [4] and in assay [10] were -1.19 (inactive) and 0.289, respectively.
For `CC(C)CON=C1C[C@@H](O)[C@@H](O)[C@@H]2[C@@H]3C(=O)N(C(C)(C)C)C(=O)[C@@H]3CC[C@H]12`, the z-score was -0.184 in [1]; 0.528 (inactive) in assay [2]; -0.426 (inactive) in assay [3]; -0.613 (inactive) in [5]; -0.131 (inactive) in assay [6]; 0.366 (inactive) in [7]. Also, the values for the z-score in [8] and in [9] were 0.476 (inactive) and -0.246, respectively. The values for the composite z-score in assay [4] and in assay [10] were 0.15 (inactive) and -0.102, respectively.
In the case of `CC(C)=NO[C@H](C)c1cn([C@H](CO)Cc2ccccc2)nn1`, the z-score in [1] is 0.0622; in assay [2] it was -0.489 (inactive); in assay [3] it was -0.11 (inactive); in assay [5] it was 0.204 (inactive); in assay [6], -0.493 (inactive); in [7], 0.517 (inactive). In addition, the z-score in assay [8] is -1.91 (inactive); in assay [9] it was 0.672. Further, the composite z-score in assay [4] is -0.784 (inactive); in assay [10] it was -0.0538.
As for `CCOC(=O)CCN1C(=O)[C@H]2[C@H]3[C@H](O)[C@H](O)CC(=NOCC(C)C)[C@H]3CC[C@H]2C1=O`, the z-score in assay [1] was -0.823; in [2], 0.265 (inactive); in [3] it was -0.662 (inactive); in assay [5], 0.246 (inactive); in assay [6] it was 0.628 (inactive); in assay [7] it was 0.692 (inactive). The z-score in assay [8] is 0.686 (inactive); in [9], -0.876. Moreover, the composite z-score in [4] is -1.19 (inactive); in [10], -0.22.
In the case of `COc1ccc(O[C@H]2C=C[C@@H](c3ccccc3)O[C@@H]2CON=C(C)C)cc1`, the z-score was 0.163 in [1]; -0.964 (inactive) in [2]; -0.253 (inactive) in assay [3]; 0.936 (inactive) in assay [5]; 0.267 (inactive) in assay [6]; 0.366 (inactive) in assay [7]. For the same molecule, the z-score in [8] is -1.8 (inactive); in assay [9], 0.224. For the same molecule, the values for the composite z-score in assay [4] and in assay [10] were 0.271 (inactive) and 0.511, respectively.
With `COC(=O)C=CCCc1coc(C=CCNC(=O)OC)n1`, the z-score in [1] is -0.658; in [2], -1.07 (inactive); in [3], 0.0455 (inactive); in [5], -0.27 (inactive); in assay [6] it was 0.237 (inactive); in [7] it was -1 (inactive). For the same molecule, the figures for the z-score in [8] and in assay [9] were -0.542 (inactive) and -0.102, respectively. The composite z-score was 0.979 (inactive) in assay [4] and 0.249 in assay [10].
With `C[C@H]1Cc2c(COc3ccccc3)nc3c(c2CO1)CN(CCOc1ccccc1)CC3`, the z-score in [1] is -0.503; in [2], -3.09 (inactive); in [3] it was 0.598 (inactive); in assay [5], 1.69 (inactive); in assay [6], -0.466 (inactive); in assay [7] it was 1.52 (inactive). For the same molecule, the z-score was 0.996 (inactive) in assay [8] and 0.961 in assay [9]. Further, the composite z-score is -0.555 (inactive) in [4] and -0.0767 in assay [10].
In the case of `COC(=O)CC=C[C@@H](C)[C@@H](C=NO[C@@H](C)c1cn([C@H](CO)Cc2ccccc2)nn1)OC`, the z-score in assay [1] was -0.849; in assay [2] it was -0.966 (inactive); in assay [3], 0.104 (inactive); in assay [5], -0.418 (inactive); in [6], -2.71 (inactive); in assay [7] it was 0.24 (inactive). Moreover, the z-score in [8] was -0.913 (inactive); in assay [9], -0.514. For the same molecule, the composite z-score is -0.842 (inactive) in [4] and -0.139 in [10].
Turning to `CCN1C(=O)[C@H]2[C@H]3[C@H](O)[C@H](O)CC(=NOC[C@H]4O[C@H](c5ccccc5)C=C[C@@H]4Oc4ccc(OC)cc4)[C@@H]3CC[C@H]2C1=O`, the z-score in assay [1] is -0.985; in assay [2] it was -0.933 (inactive); in assay [3], -0.641 (inactive); in assay [5], 0.241 (inactive); in assay [6] it was 0.635 (inactive); in assay [7] it was 0.602 (inactive). Further, the z-score in assay [8] was 0.923 (inactive); in assay [9], -1.04. In addition, the composite z-score in [4] is -0.953 (inactive); in [10], 0.0617.
On to `C#CCCCON=C1C[C@@H](O)[C@@H](O)[C@@H]2[C@@H]3C(=O)N(C(C)(C)C)C(=O)[C@@H]3CC[C@@H]12`, for which the z-score in assay [1] was -0.202; in assay [2], 0.595 (inactive); in assay [3], -1.24 (inactive); in assay [5], 0.0001 (inactive); in [6], 0.438 (inactive); in assay [7], -0.35 (inactive). Also, the z-score is -0.278 (inactive) in assay [8] and 0.0444 in assay [9]. For the same molecule, the figures for the composite z-score in [4] and in assay [10] were 0.289 (inactive) and -0.0939, respectively.
